# Data as given in the supplement of paper PMC7801607.
# What was measured:
# CHO = test: % viability of CHO cells (MTT); higher = less toxic; conditions: 48 h
# Outline: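 CHO cells were plated at 10^6 cells/well in 200 µL and allowed to attach overnight. Fresh medium with compound at 2 or 20 µM then replaced the old medium for 48 h. Percent viability, relative to untreated cells, came from a colorimetric tetrazolium (MTT) readout.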
# HepG2-A16-CD81 = test: % inhibition of HepG2 viability (CellTiter-Glo); higher = more toxic; conditions: 5 µM
# [1] = tested on: Plasmodium falciparum NF54 stage IV/V gametocytes; test: % inhibition of gametocyte viability (PrestoBlue); higher = more inhibition; conditions: 48 h
# Outline: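 In a single run, percent inhibition of gametocyte viability was calculated relative to vehicle and kill controls. The wells held 100 µL of Stage IV/V NF54 gametocytes at 2% gametocytaemia and 5% haematocrit, with compound at 1 or 5 µM. Plates stood at 37 °C in hypoxic conditions for 48 h. After that, 10 µL PrestoBlue was added for 2 h, and 70 µL of supernatant was transferred for fluorescence reading at 612 nm.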
# [2] = tested on: Plasmodium falciparum NF54 asexual blood stage; test: % inhibition of asexual blood stage proliferation (pLDH); higher = more inhibition; conditions: 72 h
# Outline: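 Percent inhibition of asexual proliferation, normalised to controls, was determined in a screen repeated on two separate occasions. Plasmodium falciparum NF54 ring-stage cultures (1% haematocrit, 2% parasitaemia) received compound at 2 or 20 µM and were incubated for 72 h at 37 °C under 4% CO2, 3% O2 and 93% N2. A colorimetric parasite lactate dehydrogenase readout at 620 nm gave survival.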
# [3] = tested on: Plasmodium falciparum NF54 stage IV/V gametocytes; test: % inhibition of gametocyte viability (ATP bioluminescence); higher = more inhibition; conditions: 24 h
# Outline: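 Enriched stage IV/V NF54 gametocytes were exposed to compound at 1 or 5 µM for 24 h at 37 °C in 96-well plates. Percent inhibition of gametocyte viability was derived from a bioluminescent ATP readout, normalised to controls within a single run.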
# [4] = tested on: Plasmodium falciparum NF54 stage IV/V gametocytes; test: % inhibition of gametocyte viability (luciferase reporter); higher = more inhibition; conditions: 48 h
# Outline: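 Compound at 1 or 5 µM was added to stage IV/V NF54-Pfs16-GFP-Luc gametocytes (2% gametocytaemia, 2% haematocrit) and incubated stationary and hypoxic at 37 °C for 48 h. A GloMax-Multi+ reader measured luminescence over 10 s integration on 30 µL lysate plus 30 µL Promega luciferin substrate. Percent inhibition values were normalised to controls within a single run.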
# [5] = tested on: Plasmodium berghei ANKA liver stage in HepG2-A16-CD81; test: % inhibition of liver stage parasite viability (luciferase); higher = more inhibition; conditions: 5 µM; 48 h
# Method: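 Single-concentration screen of the MMV Pandemic Response Box. P. falciparum NF54 asexual blood stages: pLDH assay, 72 h at 37 °C, 2 and 20 µM, n=2. Stage IV/V gametocytes (NF54): luciferase reporter (NF54-Pfs16-GFP-Luc, 48 h), ATP bioluminescence (24 h) and PrestoBlue (48 h) at 1 and 5 µM, n=1. P. berghei liver stage (luciferase in HepG2-A16-CD81, 48 h post infection) at 5 µM, n=4. All normalised to DMSO and kill controls as % inhibition.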
# 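For % inhibition of HepG2 viability (CellTiter-Glo) in this document: HepG2-A16-CD81 hepatoma cells plated as in the liver-stage assay but without sporozoites, with DMSO wells as negative and 25 µM puromycin as positive control.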
SMILES,% viability of CHO cells (CHO; 2 µM) [%],% viability of CHO cells (CHO; 20 µM) [%],% inhibition of HepG2 viability (HepG2-A16-CD81) [%],% inhibition of gametocyte viability ([1]; 1 µM) [%],% inhibition of gametocyte viability ([1]; 5 µM) [%],% inhibition of asexual blood stage proliferation ([2]; 2 µM) [%],% inhibition of asexual blood stage proliferation ([2]; 20 µM) [%],% inhibition of gametocyte viability ([3]; 1 µM) [%],% inhibition of gametocyte viability ([3]; 5 µM) [%],% inhibition of gametocyte viability ([4]; 1 µM) [%],% inhibition of gametocyte viability ([4]; 5 µM) [%],% inhibition of liver stage parasite viability [5] [%]
CCc1cc(Cc2cnc(N)nc2N)cc2c1N(C)CCC2C (centres undefined),96.1,110,7.88,< 0,< 0,16.7,95.1,< 0,< 0,< 0,< 0,7.3
CC(C)(C)NC(=O)N[C@H](C(=O)N1C[C@H]2[C@@H]([C@H]1C(=O)NC(CC1CCC1)C(=O)C(N)=O)C2(C)C)C(C)(C)C (some centres undefined),108,50.4,9.51,4.37,8.14,36.6,73.7,< 0,< 0,< 0,< 0,-15.2
O=C1NC(=O)C(Br)=C1Br,118,103,5.44,13.6,< 0,42.2,102,0.158,< 0,< 0,11.4,35.8
CC(C)(C)c1ccc(C(Cn2cccc(C(F)(F)F)c2=O)NC2Cc3ccccc3C2)cc1 (centres undefined),106,94.3,-1.5,10,21.3,32.7,69.1,< 0,< 0,< 0,3.42,2.01
Cc1onc(-c2ccccc2Cl)c1C(=O)N[C@@H]1C(=O)N2[C@@H]1SC(C)(C)[C@@H]2C(=O)O,126,143,-1.54,< 0,30.1,8.35,-0.0824,< 0,< 0,< 0,7.91,17.1
CC#C[C@]1(O)CC[C@H]2[C@@H]3CCC4=CC(=O)CCC4=C3[C@@H](c3ccc(N(C)C)cc3)C[C@@]21C,89.5,130,0.01,< 0,< 0,15.1,53.8,< 0,< 0,2.32,< 0,15.2
CCCCc1ccc(S(=O)(=O)Nc2cc(C)on2)cc1,106,124,15.2,18,10.4,84.8,64.2,2.13,< 0,< 0,< 0,40.7
O=C(NCc1ccc(F)cc1)c1c(O)c2ncccc2[nH]c1=O,121,91.5,5.33,< 0,20.1,54.8,31.4,3.16,< 0,5.58,< 0,14
Cc1ncc([N+](=O)[O-])n1CC(C)O (centres undefined),92.2,87.1,7.14,7.95,28.2,42.5,65.1,4.81,< 0,8.84,10,13.9
Nc1nc(O)c(Br)c(-c2ccccc2)n1,89.3,61.8,7.28,< 0,16.6,6.53,33.7,< 0,< 0,1.49,9.71,5.43
Nc1nc(-c2ccccc2)nc2c1ncn2[C@@H]1O[C@H](COS(=O)(=O)NC(=O)c2ccccc2O)[C@@H](O)[C@H]1O,102,129,3.69,16.3,11,19.4,71.1,< 0,< 0,< 0,< 0,2.37
NC(=O)c1nccn([C@@H]2O[C@H](CO)[C@@H](O)[C@H]2O)c1=O,91.2,105,4.39,5.72,19.8,11.7,53.8,< 0,< 0,7.58,< 0,14.7
O=C(Nc1ccccc1)N(Cc1cc(Br)ccc1O)c1ccc(F)cc1,99.5,61.3,-2.44,27.2,8.98,6.3,14.7,< 0,< 0,< 0,< 0,17.9
Cc1c(CN(C)C(=O)/C=C/c2cnc3c(c2)C(C)(C)C(=O)N3)oc2ccccc12,105,87.2,9.28,< 0,9.55,13.1,78.8,< 0,< 0,< 0,15.2,11.2
O=C(/C(=C/c1ccc(Cl)cc1Cl)n1ccnc1)c1ccc(Cl)cc1,108,113,-2.24,38.5,85.8,56.2,75.6,40.3,86.2,80.5,99.8,26.7
Nc1nc2c(Cc3cccnc3)c[nH]c2c(=O)[nH]1,97.2,113,-4.71,26.1,24.3,2.83,19.8,< 0,< 0,< 0,< 0,27.7
N[C@H](CCC(=O)N[C@@H](Cc1c[nH]c2ccccc12)C(=O)O)C(=O)O,116,57.6,-8.85,< 0,3.44,28.8,43.7,4.77,< 0,6.42,< 0,21.3
